The values that follow come from the supplement of paper PMC6853941.

A number with no mark means an inactive call.

In this assay the test system is MCF10A. Kind of assay: perturbation Mahalanobis distance of morphological profile vs DMSO controls (Mahalanobis distance (SD units)); higher = stronger morphological change, active = 7 or more. Particulars: 72 h. On the procedure: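 MCF10A cells were seeded onto drugs dispensed acoustically into 384-well plates, using one dose per drug chosen from its human peak plasma concentration, and incubated for 72 h at 37 °C. Cells were stained for DNA, tubulin and mitochondria and imaged; 78 CellProfiler features were extracted, plate-normalised and compared with DMSO wells.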

Setting [1] is: screen batch: Batch1_Mahalanobis_Distance.
[2] abbreviates: screen batch: Batch2_Mahalanobis_Distance.

As to `C[C@@](N)(Cc1ccc(O)c(O)c1)C(=O)O` [Methyldopa] (118.4 µM), the “perturbation Mahalanobis distance” value reads like this: under setting [1], 3.81; under setting [2], 3.85.

`NS(=O)(=O)Cc1noc2ccccc12` [Zonisamide] (141.4 µM): the “perturbation Mahalanobis distance” value by setting is: under setting [1], 2.42; under setting [2], 2.95.

With `N=C(N)c1ccc(OCCCCCOc2ccc(C(=N)N)cc2)cc1` [Pentamidine] (7.4 µM), the “perturbation Mahalanobis distance” value was 7.67 (active) under setting [1] and 9.96 (active) under setting [2].

As for `CCc1c2c(nc3ccc(OC(=O)N4CCC(N5CCCCC5)CC4)cc13)-c1cc3c(c(=O)n1C2)COC(=O)[C@]3(O)CC` [Irinotecan] (16.8 µM), the “perturbation Mahalanobis distance” value runs as follows: under setting [1], 11.9 (active); under setting [2], 16.6 (active).

As to `Cc1nc2n(c(=O)c1CCN1CCC(c3noc4cc(F)ccc34)CC1)CCCC2` [Risperidone] (73 µM), the “perturbation Mahalanobis distance” value is 2.9 under setting [1] and 2.4 under setting [2].

Take `CC/C(=C(\c1ccc(O)cc1)c1ccc(OCCNC)cc1)c1ccccc1` [Endoxifen] (6.75 µM): the “perturbation Mahalanobis distance” value is 2.6 under setting [1] and 7.34 (active) under setting [2].
